Measurements taken from PubChem BioAssay AID1159580 (chemical genetic matrix, 2015).
Values joined by “and” are separate entries in the source; they are usually repeats but may differ in a detail not shown here. Identical values can stand only once. In all, about 5,500 compounds went through this assay and about 2,000 (36%) were called active. Inconclusive results (about 18%) are left out. Rule as the data show it: active = normalized growth mostly below about 0.91 (no sharp cut-off); inconclusive = no clear call, values can overlap the other calls; inactive = mostly above about 0.92. Some of the results follow. A structure can be active in one record and inactive in another.

Test: chemical genetic growth profiling, strain panel (AID 1159580);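 also: tested at 20 µM; growth read once vehicle control cultures reached saturation at 30 °C; 1 = growth at the plate median or of vehicle wells; lower values mean less growth of the strain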
Settings: growth OD

Question: Which normalized growth (S. cerevisiae deletion strains, locus YJR075W, strain HOC1, stronger effect = lower value) does the source give for `CC(C)COCC(CN(Cc1ccccc1)c1ccccc1)N1CCCC1` (stereo not given) here?
Answer: 0.798 (active) and 1.01 (inactive)

Question: And the normalized growth (S. cerevisiae deletion strains, locus YKL009W, strain mrt4, stronger effect = lower value)?
Answer: 0.935 (inactive)

Question: And the normalized growth (S. cerevisiae deletion strains, locus YKL068W, stronger effect = lower value)?
Answer: 0.989 (inactive)

Question: And the normalized growth (S. cerevisiae deletion strains, locus YKL085W, strain MDH1 (second series), stronger effect = lower value)?
Answer: 0.979 (inactive)

Question: What about the normalized growth (S. cerevisiae deletion strains, locus YKL085W, strain MDH1, stronger effect = lower value) of the same compound?
Answer: 0.979 (inactive)

Question: And the normalized growth (S. cerevisiae deletion strains, locus YKL160W, strain elf1, stronger effect = lower value)?
Answer: 1.02 (inactive)

Question: What about the normalized growth (S. cerevisiae deletion strains, locus YKL190W, strain CNB1, stronger effect = lower value) of the same compound?
Answer: 0.923 (inactive)

Question: What about the normalized growth (S. cerevisiae deletion strains, locus YKR001C, strain vps1, stronger effect = lower value) of the same compound?
Answer: 0.793 (active)

Question: What about the normalized growth (S. cerevisiae deletion strains, locus YKR026C, strain gcn3, stronger effect = lower value) of the same compound?
Answer: 1.03 (inactive)

Question: What about the normalized growth (S. cerevisiae deletion strains, locus YKR091W, strain srl3, stronger effect = lower value) of the same compound?
Answer: 1.02 (inactive)

Question: And the normalized growth (S. cerevisiae deletion strains, locus YLL001W, strain dnm1, stronger effect = lower value)?
Answer: 1.03 (inactive)

Question: And the normalized growth (S. cerevisiae deletion strains, locus YLL026W, stronger effect = lower value)?
Answer: 1.02 (inactive)

Question: What about the normalized growth (S. cerevisiae deletion strains, locus YLL041C, strain sdh2, stronger effect = lower value) of the same compound?
Answer: 1.05 (inactive)

Question: And the normalized growth (S. cerevisiae deletion strains, locus YLR027C, strain aat2, stronger effect = lower value)?
Answer: 1.01 (inactive)

Question: And the normalized growth (S. cerevisiae deletion strains, locus YLR039C, strain RIC1, stronger effect = lower value)?
Answer: 0.705 (inactive)

Question: And the normalized growth (S. cerevisiae deletion strains, locus YLR058C, strain SHM2, stronger effect = lower value)?
Answer: 0.858 (active)

Question: And the normalized growth (S. cerevisiae deletion strains, locus YLR102C, strain apc9, stronger effect = lower value)?
Answer: 0.989 (inactive)

Question: And the normalized growth (S. cerevisiae deletion strains, locus YLR113W, strain HOG1, stronger effect = lower value)?
Answer: 1.01 (inactive)

Question: And the normalized growth (S. cerevisiae deletion strains, locus YLR221C, strain rsa3, stronger effect = lower value)?
Answer: 0.996 (inactive)

Question: What about the normalized growth (S. cerevisiae deletion strains, locus YLR258W, strain gsy2, stronger effect = lower value) of the same compound?
Answer: 1.03 (inactive)

Question: What about the normalized growth (S. cerevisiae deletion strains, locus YLR262C, strain YPT6 (second series), stronger effect = lower value) of the same compound?
Answer: 1.01 (inactive)

Question: What about the normalized growth (S. cerevisiae deletion strains, locus YLR262C, strain YPT6, stronger effect = lower value) of the same compound?
Answer: 0.59 (active)

Question: And the normalized growth (S. cerevisiae deletion strains, locus YLR268W, strain sec22, stronger effect = lower value)?
Answer: 0.935 (inactive)

Question: And the normalized growth (S. cerevisiae deletion strains, locus YLR320W, strain mms22, stronger effect = lower value)?
Answer: 0.948 (inactive)

Question: What about the normalized growth (S. cerevisiae deletion strains, locus YLR330W, strain CHS5, stronger effect = lower value) of the same compound?
Answer: 0.95 (inactive)

Question: What about the normalized growth (S. cerevisiae deletion strains, locus YLR342W, strain FKS1 (second series), stronger effect = lower value) of the same compound?
Answer: 0.707 (active)

Question: And the normalized growth (S. cerevisiae deletion strains, locus YLR342W, strain FKS1, stronger effect = lower value)?
Answer: 1 (inactive)

Question: And the normalized growth (S. cerevisiae deletion strains, locus YLR357W, strain rsc2, stronger effect = lower value)?
Answer: 1.01 (inactive)

Question: And the normalized growth (S. cerevisiae deletion strains, locus YLR370C, strain arc18, stronger effect = lower value)?
Answer: 1.04 (inactive)

Question: And the normalized growth (S. cerevisiae deletion strains, locus YLR371W, strain rom2, stronger effect = lower value)?
Answer: 0.961 (inactive)

Question: And the normalized growth (S. cerevisiae deletion strains, locus YLR384C, strain iki3, stronger effect = lower value)?
Answer: 1.03 (inactive)

Question: And the normalized growth (S. cerevisiae deletion strains, locus YLR418C, strain cdc73, stronger effect = lower value)?
Answer: 0.698 (active)

Question: What about the normalized growth (S. cerevisiae deletion strains, locus YML016C, strain PPZ1, stronger effect = lower value) of the same compound?
Answer: 0.973 (inactive)

Question: And the normalized growth (S. cerevisiae deletion strains, locus YML032C, strain rad52, stronger effect = lower value)?
Answer: 0.904 (active)

Question: And the normalized growth (S. cerevisiae deletion strains, locus YML120C, strain ndi1, stronger effect = lower value)?
Answer: 1.05 (inactive)

Question: What about the normalized growth (S. cerevisiae deletion strains, locus YML124C, strain tub3, stronger effect = lower value) of the same compound?
Answer: 0.989 (inactive)

Question: And the normalized growth (S. cerevisiae deletion strains, locus YMR058W, strain fet3, stronger effect = lower value)?
Answer: 0.997 (inactive)

Question: And the normalized growth (S. cerevisiae deletion strains, locus YMR078C, strain ctf18, stronger effect = lower value)?
Answer: 0.986 (inactive)

Question: What about the normalized growth (S. cerevisiae deletion strains, locus YMR125W, strain sto1, stronger effect = lower value) of the same compound?
Answer: 1.03 (inactive)

Question: What about the normalized growth (S. cerevisiae deletion strains, locus YMR129W, stronger effect = lower value) of the same compound?
Answer: 1.02 (inactive)

Question: And the normalized growth (S. cerevisiae deletion strains, locus YMR205C, strain PFK2, stronger effect = lower value)?
Answer: 1.02 (inactive)

Question: And the normalized growth (S. cerevisiae deletion strains, locus YMR223W, strain ubp8, stronger effect = lower value)?
Answer: 0.894 (active)

Question: And the normalized growth (S. cerevisiae deletion strains, locus YMR231W, strain pep5, stronger effect = lower value)?
Answer: 1.04 (inactive)

Question: And the normalized growth (S. cerevisiae deletion strains, locus YMR307W, strain GAS1, stronger effect = lower value)?
Answer: 0.726 (inactive)

Question: And the normalized growth (S. cerevisiae deletion strains, locus YNL067W, strain RPL9B, stronger effect = lower value)?
Answer: 0.843 (active)

Question: What about the normalized growth (S. cerevisiae deletion strains, locus YNL071W, strain lat1, stronger effect = lower value) of the same compound?
Answer: 1.03 (inactive)

Question: What about the normalized growth (S. cerevisiae deletion strains, locus YNL128W, strain TEP1, stronger effect = lower value) of the same compound?
Answer: 0.981 (inactive)

Question: And the normalized growth (S. cerevisiae deletion strains, locus YNL153C, strain GIM3, stronger effect = lower value)?
Answer: 0.823 (active)

Question: And the normalized growth (S. cerevisiae deletion strains, locus YNL175C, strain NOP13, stronger effect = lower value)?
Answer: 1 (inactive)

Question: What about the normalized growth (S. cerevisiae deletion strains, locus YNL183C, strain NPR1, stronger effect = lower value) of the same compound?
Answer: 0.935 (inactive)

Question: And the normalized growth (S. cerevisiae deletion strains, locus YNL197C, strain WHI3, stronger effect = lower value)?
Answer: 1.02 (inactive)

Question: What about the normalized growth (S. cerevisiae deletion strains, locus YNL209W, strain ssb2, stronger effect = lower value) of the same compound?
Answer: 1.03 (inactive)

Question: And the normalized growth (S. cerevisiae deletion strains, locus YNL224C, strain SQS1, stronger effect = lower value)?
Answer: 1.01 (inactive)

Question: And the normalized growth (S. cerevisiae deletion strains, locus YNL233W, strain BNI4, stronger effect = lower value)?
Answer: 0.781 (active)

Question: What about the normalized growth (S. cerevisiae deletion strains, locus YNL248C, strain rpa49, stronger effect = lower value) of the same compound?
Answer: 1.02 (inactive)

Question: And the normalized growth (S. cerevisiae deletion strains, locus YNL250W, strain rad50, stronger effect = lower value)?
Answer: 0.957 (inactive)

Question: And the normalized growth (S. cerevisiae deletion strains, locus YNL271C, strain bni1, stronger effect = lower value)?
Answer: 0.992 (inactive)

Question: What about the normalized growth (S. cerevisiae deletion strains, locus YNL298W, strain CLA4, stronger effect = lower value) of the same compound?
Answer: 0.994 (inactive)

Question: And the normalized growth (S. cerevisiae deletion strains, locus YNL307C, strain MCK1, stronger effect = lower value)?
Answer: 0.965 (inactive)

Question: What about the normalized growth (S. cerevisiae deletion strains, locus YNL322C, strain KRE1 (second series), stronger effect = lower value) of the same compound?
Answer: 1.06 (inactive)

Question: What about the normalized growth (S. cerevisiae deletion strains, locus YNL322C, strain KRE1, stronger effect = lower value) of the same compound?
Answer: 1 (inactive)

Question: And the normalized growth (S. cerevisiae deletion strains, locus YNR049C, strain mso1, stronger effect = lower value)?
Answer: 1.02 (inactive)

Question: What about the normalized growth (S. cerevisiae deletion strains, locus YNR052C, strain pop2, stronger effect = lower value) of the same compound?
Answer: 0.887 (active)

Question: And the normalized growth (S. cerevisiae deletion strains, locus YOL006C, strain TOP1, stronger effect = lower value)?
Answer: 0.242 (active)

Question: What about the normalized growth (S. cerevisiae deletion strains, locus YOL012C, strain htz1) of the same compound?
Answer: 0.611 (inactive)

Question: And the normalized growth (S. cerevisiae deletion strains, locus YOL147C, strain pex11, stronger effect = lower value)?
Answer: 0.989 (inactive)

Question: And the normalized growth (S. cerevisiae deletion strains, locus YOR001W, strain rrp6, stronger effect = lower value)?
Answer: 1.01 (inactive)

Question: What about the normalized growth (S. cerevisiae deletion strains, locus YOR061W, strain CKA2, stronger effect = lower value) of the same compound?
Answer: 0.93 (inactive)

Question: What about the normalized growth (S. cerevisiae deletion strains, locus YOR069W, strain VPS5, stronger effect = lower value) of the same compound?
Answer: 0.983 (inactive)

Question: And the normalized growth (S. cerevisiae deletion strains, locus YOR070C, strain gyp1, stronger effect = lower value)?
Answer: 1.02 (inactive)

Question: And the normalized growth (S. cerevisiae deletion strains, locus YOR080W, strain dia2, stronger effect = lower value)?
Answer: 1.06 (inactive)

Question: What about the normalized growth (S. cerevisiae deletion strains, locus YOR083W, strain WHI5 (second series), stronger effect = lower value) of the same compound?
Answer: 1.03 (inactive)

Question: What about the normalized growth (S. cerevisiae deletion strains, locus YOR083W, strain WHI5, stronger effect = lower value) of the same compound?
Answer: 0.967 (inactive)

Question: What about the normalized growth (S. cerevisiae deletion strains, locus YOR106W, strain vam3, stronger effect = lower value) of the same compound?
Answer: 1.03 (inactive)

Question: And the normalized growth (S. cerevisiae deletion strains, locus YOR136W, strain idh2, stronger effect = lower value)?
Answer: 0.954 (inactive)

Question: What about the normalized growth (S. cerevisiae deletion strains, locus YOR144C, strain elg1, stronger effect = lower value) of the same compound?
Answer: 0.99 (inactive)

Question: What about the normalized growth (S. cerevisiae deletion strains, locus YOR184W, strain ser1, stronger effect = lower value) of the same compound?
Answer: 0.888 (inactive)

Question: And the normalized growth (S. cerevisiae deletion strains, locus YOR231W, strain MKK1, stronger effect = lower value)?
Answer: 0.982 (inactive)

Question: What about the normalized growth (S. cerevisiae deletion strains, locus YOR265W, strain rbl2, stronger effect = lower value) of the same compound?
Answer: 1.02 (inactive)

Question: And the normalized growth (S. cerevisiae deletion strains, locus YOR270C, strain vph1, stronger effect = lower value)?
Answer: 0.972 (inactive)

Question: And the normalized growth (S. cerevisiae deletion strains, locus YOR290C, strain snf2, stronger effect = lower value)?
Answer: 1.02 (inactive)

Question: And the normalized growth (S. cerevisiae deletion strains, locus YOR316C, strain cot1, stronger effect = lower value)?
Answer: 0.979 (inactive)

Question: And the normalized growth (S. cerevisiae deletion strains, locus YPL051W, strain arl3, stronger effect = lower value)?
Answer: 0.99 (inactive)

Question: What about the normalized growth (S. cerevisiae deletion strains, locus YPL055C, strain LGE1, stronger effect = lower value) of the same compound?
Answer: 0.653 (active)

Question: What about the normalized growth (S. cerevisiae deletion strains, locus YPL078C, strain atp4, stronger effect = lower value) of the same compound?
Answer: 1.04 (inactive)

Question: And the normalized growth (S. cerevisiae deletion strains, locus YPL106C, strain sse1, stronger effect = lower value)?
Answer: 1.06 (inactive)

Question: What about the normalized growth (S. cerevisiae deletion strains, locus YPL240C, strain hsp82, stronger effect = lower value) of the same compound?
Answer: 1.02 (inactive)

Question: And the normalized growth (S. cerevisiae deletion strains, locus YPL241C, strain CIN2, stronger effect = lower value)?
Answer: 0.98 (inactive) and 1 (inactive)

Question: What about the normalized growth (S. cerevisiae deletion strains, locus YPL256C, strain CLN2, stronger effect = lower value) of the same compound?
Answer: 0.98 (inactive)

Question: And the normalized growth (S. cerevisiae deletion strains, locus YPR119W, strain clb2, stronger effect = lower value)?
Answer: 0.989 (inactive)

Question: And the normalized growth (S. cerevisiae deletion strains, locus YPR141C, strain kar3, stronger effect = lower value)?
Answer: 0.984 (inactive)

Question: What about the normalized growth (S. cerevisiae deletion strains, locus YPR163C, strain tif3, stronger effect = lower value) of the same compound?
Answer: 0.792 (active)

Question: And the normalized growth (S. cerevisiae deletion strains, locus YPR167C, strain met16, stronger effect = lower value)?
Answer: 0.988 (inactive)

Question: What about the normalized growth (S. cerevisiae deletion strains, strain wtn01, stronger effect = lower value) of the same compound?
Answer: 0.912 (inactive)

Question: What about the normalized growth (S. cerevisiae strains, strain wild type, stronger effect = lower value) of the same compound?
Answer: 0.878 (active)
